From PubChem BioAssay (NCATS) come the findings set out here.

Several values for one entry are separate records, joined by “and”; a condition that tells them apart may be missing. Equal values may be shown once. Results filed as inconclusive are left out. Values without a mark were called inactive. Activity calls are given as the source filed them. The call rests on the fitted dose curve; in most records, active means well fitted curve in the direction sought with a large enough effect; inconclusive means small, poorly fitted or top-dose-only effect, or another doubt; inactive means no such curve, though single readings can be large; an effect the other way counts as inactive or inconclusive.

Assay [1] is described as follows: Viability qHTS for spleen associated tyrosine kinase inhibitor (SYKi) naive MV4-11 cells (AID 1963823). Further: nearly all actives have a fitted effect of over 40% in size. In outline:
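Luminescence from CellTiter-Glo, developed 10 min at room temperature, gave viability of MV4-11 cells never exposed to SYK inhibitor. Cells (500/well) had been incubated with compounds for 72 hr under standard culture conditions.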
A general note: Quantitative high-throughput screening tests each substance at several concentrations.

Assay [2] can be described thus: Quantitative highthroughput screen to assess conditional lethalithy of SEM cells grown in Human Plasma-Like Medium with dialyzed fetal bovine serum (HPLM+ds) (AID 1963882). Further: nearly all actives have a fitted effect of over 35% in size. On Viability: series mostly up to about 46 µM. In a few lines:
(§1)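 Each medium arm—HPLM with 10% dialyzed FBS, or RPMI1640 with 5 mM glucose and 10% untreated or dialyzed FBS—was screened against an 11-point, 3-fold compound titration for 48 h at 37 °C, with CellTiter-Glo luminescence as endpoint.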

Assay [3] can be described thus: Quantitative highthroughput screen to assess conditional lethalithy of SEM cells grown in RPMI1640 with unreated serum (RPMI+s) (AID 1963883). Further: nearly all actives have a fitted effect of over 35% in size.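 On Viability: 100% = DMSO wells and 0% = empty wells without cells.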 In a few lines: as §1
Assay [4] is described as follows: Quantitative highthroughput screen to assess conditional lethalithy of SEM cells grown in RPMI1640 with dialyzed fetal bovine serum (RPMI+ds) (AID 1963884). Further: nearly all actives have a fitted effect of over 35% in size.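 On Viability: series mostly up to about 46 µM; 100% = DMSO control wells and 0% = empty wells without cells.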 In a few lines:
as §1

The nature of assay [5]: Cellular viability qHTS for adrenocortical cancer (ACC) cell line SW-13 (AID 1963989). Further: nearly all actives have a fitted effect of over 65% in size.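 On activity (max response): cells grown in serum-free medium with ITS supplement; on the % scale 0 is the no-effect control and ±100 the full control effect.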 Particulars: SW-13 ACC cells viability, CellTiter-Glo, 48 h; activity (max response): active compounds read low. In a few lines: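 Compound titrations (up to 46 uM final, in DMSO) were applied to SW-13 cells for 48 h at 37C/5% CO2. Reading used CellTiter-Glo after 20 min at room temperature; fitted curves yielded IC50 and efficacy.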

Assay [6] is described as follows: Cellular viability qHTS for adrenocortical cancer (ACC) cell line NCI-H295R (AID 1963990). Further: nearly all actives have a fitted effect of over 60% in size.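 On activity change, negative = viability loss: 0% = DMSO only wells and -100% = full killing with cytotoxic reference compound.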 In a few lines:
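Readout: CellTiter-Glo luminescence, 20 min RT. Exposure: 48 h, 37C/5% CO2. Cells: NCI-H295R, ITS-DMEM serum-free. Range: up to 46 uM. Analysis: 4PL fit, IC50 plus efficacy.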

Assay [7] in a line: Quantitative highthroughput screen to assess conditional lethalithy of P12 Ichikawa cells grown in Human Plasma-Like Medium with dialyzed fetal bovine serum (HPLM+ds) (AID 1963879). Further: nearly all actives have a fitted effect of over 35% in size. On Viability: series mostly up to about 46 µM. Particulars: Potency: viability. In a few lines:
as §1

Assay [8] is described as follows: Quantitative highthroughput screen to assess conditional lethalithy of P12 Ichikawa cells grown in RPMI1640 with dialyzed fetal bovine serum (RPMI+ds) (AID 1963880). Further: nearly all actives have a fitted effect of over 35% in size.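 On Viability: 100% = DMSO wells and 0% = empty wells on each plate.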 The note with it: Potency: P12-Ichikawa viability. In a few lines: as §1
Assay [9] in a line: Quantitative highthroughput screen to assess conditional lethalithy of P12 Ichikawa cells grown in RPMI1640 with untreated serum (RPMI+s) (AID 1963881). Further: nearly all actives have a fitted effect of over 35% in size.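 On Viability: series mostly up to about 46 µM; 100% = DMSO wells and 0% = empty wells without cells.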 Particulars: Potency: viability. In outline:
as §1

Assay [10] in a line: Quantitative highthroughput screen to assess conditional lethalithy of NOMO1 cells grown in Human Plasma-Like Medium with dialyzed fetal bovine serum (HPLM+ds) (AID 1963878). Further: nearly all actives have a fitted effect of over 35% in size. In outline:
as §1
Potency means the concentration at half of the fitted maximal effect.

For the compound `Cc1ccc(Nc2nccc(N(C)c3ccc4c(C)n(C)nc4c3)n2)cc1S(N)(=O)=O`, the Potency is 0.742 µM (active) in assay [1], 16.6 µM (active) in [2], 14.8 µM (active) in assay [3] and 14.8 µM (active) in assay [4]. In addition, in [5], the activity (max response) is -20.1%. Besides, the Potency entry in [6] was “inactive”.
Consider `O=C(Cn1ccnc1[N+](=O)[O-])NCc1ccccc1`, for which the Potency entry in assay [1] is “inactive”. Further, the activity (max response) in assay [5] was -1.05%.
In the case of `CCOc1cc(N2CCC(O)CC2)ccc1Nc1ncc2c(n1)N(C)c1ccccc1C(=O)N2C`, the Potency in assay [1] was 1.86 µM (active); in assay [7], 2.09 µM (active); in [8], 3.32 µM (active); in [9], 2.35 µM (active); in assay [2] it was 20.9 µM (active); in assay [3], 16.6 µM (active). For the same compound, the Potency in [4] was 16.6 µM (active); in assay [5], 15.8 µM (active); in assay [6], 10 µM (active).
With `CC(=O)N1CCN(c2ccc(O)cc2)CC1`, the Potency result in [1] was “inactive”. For the same compound, the activity (max response) in assay [5] is 7.26%.
For `CC(C)(O)CNc1ncc(-c2ccnc(Nc3ccncc3)n2)c(CC2CC2)n1`, the Potency in assay [1] is 1.48 µM (active); in assay [5], 14.1 µM (active).
As to `CCOC(=O)C1=C[C@]2(CC)CCCN3CCc4c(n1c1ccccc41)[C@@H]32`, the Potency in assay [1] is 13.3 µM (active). The Potency entry in [7], in assay [2] and in assay [4] was “inactive” throughout.
Regarding `CC(=O)OC[C@@H]1O[C@@H](n2ccc(=O)[nH]c2=O)[C@H](OC(C)=O)[C@H]1OC(C)=O`, the Potency entry in assay [1], in [8], in [9], in assay [2], in assay [4] and in assay [6] was “inactive” in each case. In addition, in assay [5], the activity (max response) is -1.19%.
On to `CCCC(=O)OCOC(=O)C1=C(C)NC(C)=C(C(=O)OC)C1c1cccc(Cl)c1Cl` (stereo not drawn), for which, in assay [1], the Potency result is “inactive”. The activity (max response) in [5] is 6.2%.
Take `CC1(C)CCC(C)(C)c2cc(NC(=O)c3ccc(C(=O)O)cc3)ccc21`: the Potency entry in assay [1], in assay [7], in assay [9], in assay [2], in [3] and in [4] was “inactive” throughout. For the same compound, the Potency entry in [6] was “inactive”. Moreover, the activity (max response) in assay [5] was -9.24%.
For the compound `C[C@]1(c2nc3c(C(N)=O)cccc3[nH]2)CCCN1`, the Potency entry in assay [1], in assay [7], in assay [2] and in assay [6] was “inactive” in each case. In addition, the activity (max response) in assay [5] is 7.65%.
For `CC[C@@H](C)Nc1cc(C(=O)NC2CC3CCC(C2)N3c2ccc(C(=O)C3CC3)cn2)c(C)cc1C(N)=O` (stereo partly drawn), the Potency in assay [1] is 0.0417 µM (active); in assay [5], 0.355 µM (active).
In the case of `CC1(C)CCC2=C(O1)c1ccccc1C(=O)C2=O`, the Potency in assay [1] is 8.33 µM (active); in [2], 26.4 µM (active); in assay [3], 26.4 µM (active); in assay [4], 18.7 µM (active); in assay [5] it was 15.8 µM (active); in assay [6] it was 8.91 µM (active).
Turning to `CC(C)(C)C(=O)N1N=CC[C@H]1c1ccccc1`, the Potency in assay [1] is 2.35 µM (active). In addition, the activity (max response) in assay [5] is 3.19%.
On to `Nc1ccc(N)c([N+](=O)[O-])c1`, for which, in [1], the Potency was 24.3 µM (active). In assay [5], the activity (max response) is -20.8%.
Take `Nc1nc(Nc2ccc(S(N)(=O)=O)cc2)nn1C(=O)c1c(F)cccc1F`: the Potency is 1.16 µM (active) and 1.86 µM (active) in [1]; 18.7 µM (active) in [10]; 8.33 µM (active) in assay [2]; 10.5 µM (active) in [3]; 9.35 µM (active) in assay [4]; 3.55 µM (active) in [5]. For the same compound, the Potency in assay [6] was 15.8 µM (active).
In the case of `CSCC[C@H](NC(=O)[C@H](Cc1c[nH]c2ccccc12)NC(=O)CCNC(=O)OC(C)(C)C)C(=O)N[C@@H](CC(=O)O)C(=O)N[C@@H](Cc1ccccc1)C(N)=O`, the Potency entry in assay [1] is “inactive”. In assay [5], the activity (max response) was 1.93%.
Regarding `COc1ccc(-c2cc(=S)ss2)cc1`, the Potency result in assay [1] was “inactive”. Moreover, in assay [5], the activity (max response) is -5.69%.
Regarding `CN1[C@@H]2CC(OC(=O)[C@H](CO)c3ccccc3)C[C@H]1[C@@H]1O[C@@H]12` (stereo partly drawn), the Potency entry in assay [1] and in assay [6] was “inactive” each time. Also, the activity (max response) in assay [5] was 1.78%.
With `Cc1ccc(S(=O)(=O)NC(=O)NC2CCCCCCC2)cc1`, the Potency entry in assay [1] and in assay [6] was “inactive” in each case. Moreover, the activity (max response) in [5] was 11.9%.
Consider `CN1CCN(C(=O)[C@H]2[C@@H](C(=O)O)[C@H]3CC[C@@H]2O3)CC1`, for which the viability (% of control) in [1] was 78.3% [at 9.25 µM]. In addition, the activity (max response) in assay [5] is -7.83%. The activity change, negative = viability loss in assay [6] is 2.26% [at 9.17 µM].
As for `O=C(CCN1CCN(CCO)CC1)N1c2ccccc2Sc2ccc(C(F)(F)F)cc21`, the Potency entry in [1] and in assay [6] was “inactive” throughout. In addition, in [5], the activity (max response) was -5.01%.
Regarding `O=C1Cc2cc(Cl)ccc2N1`, the Potency entry in [1] and in assay [6] was “inactive” in each case. Besides, the activity (max response) in assay [5] is 11.1%.
For the compound `NC(N)=Nc1nc(CSCC/C(N)=N/S(N)(=O)=O)cs1`, the Potency entry in [1] and in [6] was “inactive” throughout. For the same compound, in assay [5], the activity (max response) is 9.53%.
